Experimental data from PubChem BioAssay (EPA / NIEHS).
Active and inactive are the calls of the source. The calls were made as follows: active = hit-call score of the fitted dose curve at least 0.9, where 1 is the maximum; inactive = score below 0.9.

How the values were obtained:
[1] = ATG_CRE_CIS: Attagene CIS-FACTORIAL HepG2 Assay for human cAMP Responsive Element (CRE) binding protein 3 (AID 2282926); details: HepG2 CRE cis-reporter, Attagene multiplexed mRNA; actives raise or lower the signal
Procedure, shortened: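 We dosed HepG2 cells bearing multiple cis-promoter reporter units for 24 h and measured reporter mRNA by RT-PCR with capillary electrophoresis detection. Bidirectional concentration-response fitting used DMSO as negative control.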

[2] = target: CCAAT/enhancer-binding protein beta (Homo sapiens) (UniProt P17676); test: ATG_C_EBP_CIS: Attagene CIS-FACTORIAL HepG2 Assay for human CCAAT/Enhancer Binding Protein (C/EBP) beta (AID 2282927); details: HepG2 Attagene cis-factorial transcription factor reporter; actives raise or lower the signal
CCAAT/enhancer-binding protein beta (Homo sapiens), sequence (P17676 whole entry, looked up, the tested form may be a part): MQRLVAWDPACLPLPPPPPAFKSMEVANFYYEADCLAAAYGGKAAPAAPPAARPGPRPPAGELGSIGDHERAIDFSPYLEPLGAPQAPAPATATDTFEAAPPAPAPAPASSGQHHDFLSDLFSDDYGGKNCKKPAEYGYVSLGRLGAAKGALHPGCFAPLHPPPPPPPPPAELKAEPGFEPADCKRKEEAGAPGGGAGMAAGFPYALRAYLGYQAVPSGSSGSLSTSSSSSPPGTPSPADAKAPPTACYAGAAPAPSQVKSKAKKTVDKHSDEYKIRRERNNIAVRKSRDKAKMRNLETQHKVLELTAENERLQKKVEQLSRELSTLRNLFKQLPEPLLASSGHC
Procedure, shortened: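 Endogenous C/EBPb-driven reporter transcripts measured in transfected human HepG2 cells at 24 h via RT-PCR and capillary electrophoresis of labelled fragments. Activity fitted in both directions relative to DMSO baseline.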

[3] = ATG_CMV_CIS: Attagene CIS-FACTORIAL HepG2 Assay for human CMV (Internal Marker) (AID 2282928); details: HepG2 CMV promoter reporter, transcription factor profiling; actives raise or lower the signal;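 also: endpoint acts as a background internal control marker rather than a target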
Procedure, shortened: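 CMV internal-marker background readout in transiently transfected HepG2 cells bearing cis-regulated reporter units. Reporter mRNA is measured 24 h after dosing by RT-PCR and capillary electrophoresis, with bidirectional fitting against DMSO.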

[4] = ATG_DR4_LXR_CIS: Attagene CIS-FACTORIAL HepG2 Assay for human Liver X Receptor (LXR), DR4 submotif (AID 2282929); details: HepG2 Attagene DR4 cis-reporter, mRNA transcription; actives raise or lower the signal
Procedure, shortened: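 HepG2 cells transiently transfected with cis-promoter-driven multiplexed reporter units (DR4 element) were dosed for 24 h. Reporter mRNA was quantified by RT-PCR, fluorescent primer extension, HpaI digestion and capillary electrophoresis; bidirectional fitting versus DMSO baseline.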

[5] = target: Aryl hydrocarbon receptor (Homo sapiens) (UniProt P35869); test: ATG_Ahr_CIS: Attagene CIS-FACTORIAL HepG2 Assay for human Aryl Hydrocarbon Receptor (Ahr) (AID 2282930); details: HepG2 AhR cis-factorial reporter transcription; actives raise or lower the signal
Aryl hydrocarbon receptor (Homo sapiens), sequence (P35869 whole entry, looked up): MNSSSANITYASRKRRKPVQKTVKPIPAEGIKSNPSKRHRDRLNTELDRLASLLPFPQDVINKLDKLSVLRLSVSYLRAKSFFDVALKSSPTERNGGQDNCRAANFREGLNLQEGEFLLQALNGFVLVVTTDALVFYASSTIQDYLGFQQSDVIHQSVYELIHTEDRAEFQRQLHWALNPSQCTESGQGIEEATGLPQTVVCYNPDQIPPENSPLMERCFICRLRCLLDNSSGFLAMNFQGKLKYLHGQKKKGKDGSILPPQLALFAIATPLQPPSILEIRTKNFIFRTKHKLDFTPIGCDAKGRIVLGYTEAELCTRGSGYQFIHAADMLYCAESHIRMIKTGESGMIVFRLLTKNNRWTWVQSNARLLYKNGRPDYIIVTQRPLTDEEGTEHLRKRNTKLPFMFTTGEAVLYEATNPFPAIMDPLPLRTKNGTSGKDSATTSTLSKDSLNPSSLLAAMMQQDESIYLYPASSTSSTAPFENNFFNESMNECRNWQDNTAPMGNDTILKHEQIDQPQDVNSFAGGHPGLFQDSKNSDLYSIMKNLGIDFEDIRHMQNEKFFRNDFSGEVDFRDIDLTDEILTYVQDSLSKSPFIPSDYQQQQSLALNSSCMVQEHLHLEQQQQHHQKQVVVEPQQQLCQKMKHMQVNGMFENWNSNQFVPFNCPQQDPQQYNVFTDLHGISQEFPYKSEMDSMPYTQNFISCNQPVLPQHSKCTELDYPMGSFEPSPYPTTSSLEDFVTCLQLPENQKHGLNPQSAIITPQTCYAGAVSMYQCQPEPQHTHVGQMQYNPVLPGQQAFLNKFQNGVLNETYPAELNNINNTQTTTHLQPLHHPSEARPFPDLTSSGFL
Procedure, shortened: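 Reporter mRNA levels, quantified by RT-PCR and fluorescent capillary electrophoresis, reflect endogenous AhR transcriptional activity in HepG2 cells carrying transfected cis-promoter reporter constructs. Readout at 24 h post-dose; gain or loss fitted against DMSO baseline.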

[6] = ATG_AP_1_CIS: Attagene CIS-FACTORIAL HepG2 Assay for human Activator Protein 1 (AP-1) (AID 2282931); details: HepG2 Attagene cis-factorial AP-1 reporter mRNA; actives raise or lower the signal
Procedure, shortened: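 HepG2 cells transiently transfected with cis-element-driven multiplex reporter units; 24 h compound exposure. Reporter mRNA quantified by RT-PCR, FAM-labelled fragments resolved by capillary electrophoresis; bidirectional fit versus DMSO baseline.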

[7] = ATG_AP_2_CIS: Attagene CIS-FACTORIAL HepG2 Assay for human Activator Protein 2 (AP-2) (AID 2282932); details: HepG2 AP-2 cis-reporter, Attagene transcription factor profiling; actives raise or lower the signal
Procedure, shortened: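 HepG2, transient MRTU transfection, cis-regulated reporters; 24 h compound exposure; RNA isolated, RT-PCR, 6-FAM labelling, HpaI digest, CE fluorescence. DMSO = negative control/baseline, bidirectional fit.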

[8] = ATG_BRE_CIS: Attagene CIS-FACTORIAL HepG2 Assay for human Bone Morphogenetic Protein (BMP) Response Element (BRE) (AID 2282933); details: HepG2 BMP response element reporter, Attagene transcription factor profiling; actives raise or lower the signal
Procedure, shortened: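 HepG2 cells transiently transfected with multiplexed cis-element reporter units were dosed with chemical for 24 h. Reporter mRNA was measured by RT-PCR with fluorescent labelling, HpaI digestion and capillary electrophoresis; bidirectional fitting relative to DMSO.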

[9] = target: Transcription factor E2F1 (Homo sapiens) (UniProt Q01094); test: ATG_E2F_CIS: Attagene CIS-FACTORIAL HepG2 Assay for human E2F Transcription Factor 1 (AID 2282935); details: HepG2 Attagene cis-reporter, E2F reporter RNA transcripts; actives raise or lower the signal
Transcription factor E2F1 (Homo sapiens), sequence (Q01094 whole entry, looked up): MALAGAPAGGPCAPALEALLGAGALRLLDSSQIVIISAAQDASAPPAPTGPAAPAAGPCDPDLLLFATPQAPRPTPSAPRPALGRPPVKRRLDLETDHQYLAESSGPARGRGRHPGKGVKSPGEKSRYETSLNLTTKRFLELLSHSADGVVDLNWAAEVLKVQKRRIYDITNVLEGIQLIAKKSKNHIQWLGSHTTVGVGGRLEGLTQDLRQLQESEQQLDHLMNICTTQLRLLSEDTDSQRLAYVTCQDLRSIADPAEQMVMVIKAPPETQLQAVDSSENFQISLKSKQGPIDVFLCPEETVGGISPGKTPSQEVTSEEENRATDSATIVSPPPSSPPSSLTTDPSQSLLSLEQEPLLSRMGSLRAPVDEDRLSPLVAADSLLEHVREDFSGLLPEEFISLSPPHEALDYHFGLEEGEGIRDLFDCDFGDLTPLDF
Procedure, shortened: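 Cis-element reporter mRNA induction in transiently transfected HepG2, 24 h exposure. Activity fitted in both directions relative to DMSO negative control.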

[10] = ATG_E_Box_CIS: Attagene CIS-FACTORIAL HepG2 Assay for human Enhancer Box (E-box) (AID 2282936); details: HepG2 E-box cis-reporter transcription, actives raise or lower the signal
Procedure, shortened: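 Cells: HepG2 (human liver), transient MRTU transfection. Exposure 24 h. RNA → oligo(dT) RT → PCR → 6-FAM label → HpaI → CE. Activity fitted both directions relative to DMSO.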

[11] = ATG_M_61_CIS: Attagene CIS-FACTORIAL HepG2 Assay for M61 Transcription Factor (Internal Marker) (AID 2282937); details: HepG2 Attagene CIS-FACTORIAL M61 internal marker reporter; actives raise or lower the signal
Procedure, shortened: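 HepG2 cells transiently transfected with cis-element-driven multiple reporter transcription units, dosed for 24 h. Reporter mRNA measured by RT-PCR, 6-FAM primer-extension labelling, HpaI digestion and capillary electrophoresis; bidirectional fit versus DMSO baseline.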

[12] = ATG_EGR_CIS: Attagene CIS-FACTORIAL HepG2 Assay for human Early Growth Response 1 (EGR1) (AID 2282938); details: HepG2 Attagene CIS-FACTORIAL EGR reporter mRNA; actives raise or lower the signal
Procedure, shortened: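 HepG2 cells transiently transfected with cis-promoter-driven multiplexed reporter transcription units; reporter mRNA measured 24 h after compound dosing by RT-PCR, 6-FAM primer extension, HpaI digestion and capillary electrophoresis. Bidirectional fit versus DMSO baseline.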

[13] = ATG_M_19_CIS: Attagene CIS-FACTORIAL HepG2 Assay for M19 Transcription Factor (Internal Marker) (AID 2282939); details: HepG2 Attagene CIS-FACTORIAL M19 internal marker reporter; actives raise or lower the signal
Procedure, shortened: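 HepG2 cells transiently transfected with cis-regulated multiple reporter transcription units were dosed for 24 h; reporter mRNA was quantified by RT-PCR, 6-FAM primer-extension labelling, HpaI digestion and capillary electrophoresis, with bidirectional fitting against DMSO baseline.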

[14] = ATG_ERE_CIS: Attagene CIS-FACTORIAL HepG2 Assay for Estrogen Response Element (ERE) (AID 2282940); details: HepG2 ERE cis-reporter, Attagene RNA transcript; actives raise or lower the signal
Procedure, shortened: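 HepG2 cells transiently transfected with cis-promoter-driven multiplexed reporter transcription units report endogenous TF activity. After 24 h compound exposure, reporter mRNA is quantified by RT-PCR with capillary electrophoresis fluorescence; bidirectional fitting versus DMSO baseline.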

[15] = ATG_Ets_CIS: Attagene CIS-FACTORIAL HepG2 Assay for human Erythroblast Transformation Specific (ETS) (AID 2282941); details: HepG2 ETS cis-reporter transcription, actives raise or lower the signal
Procedure, shortened: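 HepG2 cells transfected with multiple cis-regulated reporter units measuring endogenous ETS-driven transcription, 24 h after dosing. Reporter mRNA quantified by RT-PCR with capillary electrophoresis; bidirectional fit relative to DMSO.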

[16] = target: Hepatocyte nuclear factor 3-beta (Homo sapiens) (UniProt Q9Y261); test: ATG_FoxA2_CIS: Attagene CIS-FACTORIAL HepG2 Assay for human Forkhead box A2 (FOXA2) (AID 2282942); details: HepG2 cis-reporter transcription factor activity, 24 h; actives raise or lower the signal
Hepatocyte nuclear factor 3-beta (Homo sapiens), sequence (Q9Y261 whole entry, looked up): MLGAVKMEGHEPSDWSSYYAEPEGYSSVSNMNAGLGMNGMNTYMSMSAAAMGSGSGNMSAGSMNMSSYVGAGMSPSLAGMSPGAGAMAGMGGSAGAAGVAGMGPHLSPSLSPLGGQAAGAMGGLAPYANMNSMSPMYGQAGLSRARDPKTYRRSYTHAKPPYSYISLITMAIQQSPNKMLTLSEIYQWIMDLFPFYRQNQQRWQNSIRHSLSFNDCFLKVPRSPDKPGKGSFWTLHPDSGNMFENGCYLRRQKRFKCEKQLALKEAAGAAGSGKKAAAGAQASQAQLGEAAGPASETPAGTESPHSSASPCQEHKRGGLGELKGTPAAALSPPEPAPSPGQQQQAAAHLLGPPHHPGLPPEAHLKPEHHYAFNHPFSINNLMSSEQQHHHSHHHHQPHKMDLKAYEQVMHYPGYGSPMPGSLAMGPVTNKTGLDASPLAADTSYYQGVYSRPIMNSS
Procedure, shortened: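 HepG2 cells transiently transfected with multiple cis-regulated reporter transcription units, dosed for 24 h. Reporter mRNA measured by RT-PCR, 6-FAM labelling, HpaI digestion and capillary electrophoresis; bidirectional fitting against DMSO baseline.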

[17] = ATG_FoxO_CIS: Attagene CIS-FACTORIAL HepG2 Assay for human Forkhead box O (FoxO) (AID 2282943); details: HepG2 Attagene cis-reporter, FoxO element, mRNA; actives raise or lower the signal
Procedure, shortened: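 Endogenous transcription factor activity read from multiplexed cis-promoter reporter transcripts in transiently transfected HepG2, 24 h after dosing. Reporter RNA measured via RT-PCR plus capillary electrophoresis of FAM-labeled products; gain or loss relative to DMSO.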

[18] = ATG_GATA_CIS: Attagene CIS-FACTORIAL HepG2 Assay for human GATA Binding Protein (AID 2282944); details: HepG2 GATA cis-element reporter, Attagene multiplex mRNA; actives raise or lower the signal
Procedure, shortened: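 HepG2 cells transiently transfected with multiplexed cis-element reporter units reflecting endogenous transcription factor activity; reporter mRNA measured after 24 h dosing by RT-PCR, 6-FAM labeling, HpaI digestion and capillary electrophoresis. Bidirectional fitting versus DMSO baseline.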

[19] = ATG_GLI_CIS: Attagene CIS-FACTORIAL HepG2 Assay for human Zinc Finger Protein GLI1 (AID 2282945); details: HepG2, Attagene cis-factorial reporter mRNA, GLI element; actives raise or lower the signal
Procedure, shortened: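 Bidirectional curve fits relative to DMSO, using reporter mRNA levels from RT-PCR plus capillary electrophoresis. Cells were HepG2 transiently carrying cis-regulated reporter constructs, harvested 24 h after dosing.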

Compound	outcome [1]	outcome [2]	outcome [3]	outcome [4]	outcome [5]	outcome [6]	outcome [7]	outcome [8]	outcome [9]	outcome [10]	outcome [11]	outcome [12]	outcome [13]	outcome [14]	outcome [15]	outcome [16]	outcome [17]	outcome [18]	outcome [19]	AC50 [14]
CC(=O)Nc1ccc(CC(=O)O)cc1	inactive	inactive	inactive	inactive	inactive	inactive	inactive	inactive	inactive	inactive	inactive	inactive	inactive	inactive	inactive	inactive	inactive	inactive	inactive	–
CC(=O)/C=C/C1=C(C)CCCC1(C)C	inactive	inactive	inactive	inactive	inactive	inactive	inactive	inactive	inactive	inactive	inactive	inactive	inactive	inactive	inactive	inactive	inactive	inactive	inactive	–
CCCCc1ccc(N)cc1	inactive	inactive	inactive	inactive	inactive	inactive	inactive	inactive	inactive	inactive	inactive	inactive	inactive	–	inactive	inactive	inactive	inactive	inactive	29.6 µM (active)
OCc1cccnc1	inactive	inactive	inactive	inactive	inactive	inactive	inactive	inactive	inactive	inactive	inactive	inactive	inactive	inactive	inactive	inactive	–	inactive	inactive	–
